Bioassay records (PubChem BioAssay)
SARS PLpro yeast: qHTS of Yeast-based Assay for SARS-CoV PLP; 0.19% of 330,000 active; Potency, µM (doses to about 32.9 µM), most hits filed as activators; S. cerevisiae expressing SARS-CoV PLpro, growth rescue; AID 485353, 2010; calls by dose curve; further: nearly all actives have a fitted effect of over 55% in size
Pf growth 96h: Primary qHTS for delayed death inhibitors of the malarial parasite plastid, 96 hour incubation; P. falciparum luciferase reporter growth, 96 h; Potency, µM (top dose mostly 28.7 µM), most hits filed as inhibitors; 6.9% of 320,000 active; AID 504834, 2011
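Readout is luminescence from an integrated firefly luciferase in P. falciparum. Red cells, 2% hematocrit and 0.05% parasitemia final, were cultured with compound through two parasite generations (96 hours) at 37 C, 5% CO2.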
AMA1 RON2 block: qHTS for Inhibitors of AMA1-RON; Towards Development of Antimalarial Drug Lead: Primary Screen. AlphaScreen AMA1-biotinylated RON2 peptide binding. Potency, µM (top dose mostly 58.2 µM), usual class: inhibitors. 0.2% of 360,000 active. AID 720542, 2013; further: nearly all actives have a fitted effect of over 45% in size
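AMA1 (3D7) with his tag at 25 nM final met compounds first, then biotinylated RON2 peptide at 25 nM; detection used donor plus acceptor beads, 10 µg/mL apiece, read by AlphaScreen after 30 min at room temperature.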
Pf growth 48h: Primary qHTS for delayed death inhibitors of the malarial parasite plastid, 48 hour incubation; P. falciparum luciferase growth in erythrocytes, 48 h; Potency, µM (top dose mostly 28.7 µM), most hits filed as inhibitors; 5.9% of 310,000 active; AID 504832, 2011
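Compounds are pin-transferred into medium, infected erythrocytes (2% hematocrit, 0.1% parasitemia final) are added, and plates sit one parasite generation at 37 C in 5% CO2. Detection reagent is then added and luminescence measured.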
Large screens that a line does not name were inactive. The list is not random: actives were taken first. Their share in the collection is about 9.4%. Unless noted, the call rests on the fitted dose curve; in most records, active means well fitted curve in the direction sought with a large enough effect; inconclusive means small, poorly fitted or top-dose-only effect, or another doubt; inactive means no such curve, though single readings can be large; an effect the other way counts as inactive or inconclusive.

CC(Oc1ccc(Cl)cc1)C(=O)NNC(=S)NC(=O)c1ccco1 (stereo unspecified)	Pf growth 96h inconclusive, Pf growth 48h inconclusive
O=S(=O)(NCc1c(Cl)cccc1Oc1ccccc1)c1ccc(F)cc1	Pf growth 96h inconclusive, Pf growth 48h 9.28µM
CCC(C)C(NC(=O)c1ccccc1NC(=O)c1ccco1)C(=O)NNC(=O)c1ccncc1 (stereo unspecified)	Pf growth 96h inconclusive, Pf growth 48h 10µM
Cc1nc(CCNC(=O)CC2C(=O)NCCN2Cc2ccccc2)sc1C (stereo unspecified)	Pf growth 96h inconclusive
CCOc1cccc2cc(C(=O)N3CCOCC3)c(=O)oc12	Pf growth 96h 12µM
O=C(OCC(=O)N1CCc2ccccc2C1)c1ccc(OC(F)F)cc1	none
O=C(C[n+]1cccc2ccccc21)c1ccc(NC(=O)c2ccccc2)cc1	Pf growth 96h inconclusive, Pf growth 48h 2.08µM
COc1cccc(Nc2ccccc2C(=O)O)c1	Pf growth 96h inconclusive
Cc1nc(SC(C)C(=O)NC2CCCCC2C)c2c(C)c(C)sc2n1 (stereo unspecified)	Pf growth 96h 15µM
CN(C)S(=O)(=O)c1cccc(-c2nnc(SCc3ccc4c(c3)OCCO4)o2)c1	Pf growth 96h inconclusive, Pf growth 48h 16.5µM
CCCCC(=O)Nc1nc(C)c(-c2csc(Nc3ccccc3OC)n2)s1	Pf growth 96h inconclusive, Pf growth 48h inconclusive
Cc1nc(SCC(=O)c2ccc(F)cc2)c([N+](=O)[O-])[nH]1	Pf growth 96h 1.9µM
CCCCCc1cc(OC)cc2c1C(=O)OC(C)(C)O2	none (no result: Pf growth 96h, Pf growth 48h)
CCOC(=O)C1(CC2CCCCO2)CCN(C(=O)Nc2ccccc2SC)CC1 (stereo unspecified)	Pf growth 96h 12µM, Pf growth 48h inconclusive
c1ccc(Cn2nnnc2CN2CCN(c3ncccn3)CC2)cc1	Pf growth 96h 4.7µM
CCOC(=O)c1cc(C)n(CCCN2CCOCC2)c1C	none
CCCc1ccccc1OCCNC(C)=O	Pf growth 96h 8.3µM
CCOc1ccc(CCNC(=O)COC(=O)CCc2cc(OC)c(OC)c(OC)c2)cc1OCC	Pf growth 96h inconclusive, Pf growth 48h 13µM
COC(=O)[C@@]12CCCCN1[C@H](c1ccc(SC3CCCCC3)cc1)[C@H]1C(=O)N(C)C(=O)[C@H]12	Pf growth 96h inconclusive, Pf growth 48h inconclusive
CCOc1ccccc1NC(=O)CCc1nnc2ccc(N3CCC(C)CC3)nn12	Pf growth 96h inconclusive, Pf growth 48h inconclusive
O=C(c1cc2ccccc2o1)N1CCN(c2ncccn2)CC1	none (no result: Pf growth 96h, Pf growth 48h)
Cc1cc(N2C(=O)C(=O)/C(=C(/O)c3ccc(F)cc3)C2c2ccc(F)cc2)no1 (stereo unspecified)	Pf growth 96h 0.83µM
Cn1nnc(NC(=O)c2ccc(C(C)(C)C)cc2)n1	Pf growth 48h 9.3µM
COc1cccc(NC(=O)Nc2ccncc2)c1	Pf growth 48h 10µM
CCN(CC)c1ccc(C(=O)NNC(=O)CCl)cc1	Pf growth 96h inconclusive, Pf growth 48h 6.6µM
CCOC(=O)N1CCc2c(sc(NC(C)=O)c2C(N)=O)C1	none (no result: SARS PLpro yeast, Pf growth 96h, Pf growth 48h)
CN1CCN(C(=O)CN2C(=O)NC(C)(c3ccc4ccccc4c3)C2=O)CC1 (stereo unspecified)	Pf growth 96h inconclusive
Cc1ccccc1C(=O)NCC(=O)OC(C)C(=O)NC(C)CCc1ccccc1 (stereo unspecified)	Pf growth 96h 12µM, Pf growth 48h inconclusive
COc1ccc(CNC(=O)CN2CCN(S(=O)(=O)c3cccs3)CC2)cc1OC	none
O=C(CSc1nc(O)cc(=O)[nH]1)N1CCOCC1	none
O=C(COC(=O)CCC(=O)c1ccccc1)NCCc1ccccc1	none
Cc1ccc(CN2CCC[C@]3(N[C@H](c4ccccc4)[C@@H]4C(=O)N(Cc5ccccc5)C(=O)[C@@H]43)C2=O)cc1	none (no result: SARS PLpro yeast, Pf growth 96h, Pf growth 48h)
O=C(Nc1nnc(SCc2ccc(F)cc2)s1)C1CC(=O)N(Cc2ccccc2)C1 (stereo unspecified)	Pf growth 96h 7.4µM
CN(C)c1ccc(C2CNC(c3ccc(Cl)c([N+](=O)[O-])c3)c3[nH]c4ccccc4c32)cc1 (stereo unspecified)	Pf growth 96h inconclusive, AMA1 RON2 block 20µM, Pf growth 48h inconclusive
CCN(CC)S(=O)(=O)c1ccc(N2CCN(C)CC2)c(NC(=O)CN2C(=O)NC3(CCCCC3)C2=O)c1	none (no result: SARS PLpro yeast, Pf growth 96h, Pf growth 48h)
